Source: PubChem BioAssay AID540333 (Southern Research Specialized Biocontainment Screening …, 2011)
Out of some 10,000 compounds screened, about 320 (3.2%) were called active. This excerpt belongs to a sample that is enriched for actives. Values without a mark were called inactive. No stated cut-off is given here; in the data, active means CPE inhibition mostly above about 9.1% (no sharp cut-off); inactive means mostly below about 7.2%.

Assay: Dengue virus cytopathic effect inhibitors, cell-based, CPE readout, HTS (AID 540333)
Conditions: Dengue virus CPE inhibition in host cells, at 20 µM; active compounds read high

SMILES	CPE inhibition
O=C(C[n+]1cc(-c2ccc(F)cc2)n2c1CCC2)Nc1nc(-c2ccccc2)cs1	0.55%
Cc1cc(C)nc(N/N=C/C=C/c2ccccc2)n1	0.52%
CN(c1cccc(NC(=O)CN(c2cccc(Cl)c2)S(=O)(=O)c2ccccc2)c1)S(C)(=O)=O	3.62%
Oc1c(C=C2N=c3ccccc3=N2)sc(=S)n1C1CCCC1	0.885%
COC(=O)N1[C@H](C)C=C[C@]1(Cc1ccccc1)C(=O)NCCCNc1ncc(C(F)(F)F)cc1Cl	9.39% (active)
CC(=O)Nc1ccccc1C(=O)C(=O)Nc1cccc(C(=O)NCc2ccccc2)c1	inactive
Cc1ccc(-c2csc(N/N=C/c3ccco3)n2)c(C)c1	inactive
Cc1ccc(NC(=O)c2ccc(NCCN)c([N+](=O)[O-])c2)cc1	3.98%
Fc1ccccc1NC(=S)NCc1ccc2c(c1)OCO2	0.705%
CS(=O)(=O)N1CCN(c2ccc([N+](=O)[O-])c(NCc3ccc(Cl)cc3)c2)CC1	1.16%
COC(C(=O)Nc1ccc(Cl)cc1C)c1ccccc1 (configuration not stated)	1.5%
O=C1C2C(c3ccccc3)=NN(c3ccccc3)C2C(=O)N1c1ccccc1 (configuration not stated)	inactive
CCOc1cc(/C=C2\C(=O)N(c3cccc(C(F)(F)F)c3)C(=O)c3ccccc32)ccc1O	17.1% (active)
CCOc1ccc(S(=O)(=O)N2CCN(C(=S)NCc3ccco3)CC2)cc1	0.65%
O=S(=O)(/N=C(/Nc1ccccn1)c1ccc(Cl)cc1)c1ccc(Cl)cc1	0.025%
COC(=O)c1ccccc1NC(=S)N(Cc1ccc2c(c1)OCO2)Cc1cc2cc(C)ccc2[nH]c1=O	21.6% (active)
CC(=O)O[C@H]1CC[C@@]2(C)[C@@H](CC[C@H]3[C@@H]4CC[C@H](C(C)O)[C@@]4(C)CC(=O)[C@@H]32)C1 (some centres not stated)	inactive
CCOc1ccc(N2C(=O)S/C(=C\c3cccn3C)C2=O)cc1	inactive
CC1(C(=O)NC(=S)N(Cc2ccccc2)c2ccccn2)CC1(Cl)Cl (configuration not stated)	0.075%
COc1ccccc1CNC(=O)C(Cc1c[nH]c2ccccc12)NC(=O)OCc1ccccc1 (configuration not stated)	6.32%
O=C(COC(=O)c1ccccc1Cl)NC(=O)NCc1ccccc1	inactive
Cc1ccc(NC(=O)c2cc(S(=O)(=O)NCCc3ccccc3)ccc2F)cc1Cl	2.79%
COc1cc(C(=O)OCC(=O)Nc2ccc(SC(F)F)cc2)cc(OC)c1OC	inactive
O=C1CC(N(Cc2cccs2)C(=O)Nc2ccccc2)C(=O)N1c1ccc(Cl)cc1 (configuration not stated)	0.225%
Cc1cccc(/C=N/Nc2cc(N3CCOCC3)nc(N3CCOCC3)n2)c1	inactive

SMILES	CPE inhibition
CC12CCC(C(=O)N3CCCc4ccccc43)(OC1=O)C2(C)C (configuration not stated)	0.12%
CC(C)(C)[C@@H]1CCC(=O)N(CC[C@H](Sc2ccccc2)c2ccccc2)CC1	1.54%
CCOC(=O)N1CCC(N2Cc3cccc(C(=O)N4CC(C)CC(C)C4)c3C2=O)CC1 (configuration not stated)	inactive
C=CCn1c(SCc2ccc(C(=O)Nc3nccs3)cc2)nnc1-c1ccc(C)c(Cl)c1	0.44%
S=C(N/N=C/c1ccc(Cl)cc1)N1CCOCC1	inactive
CCOc1cccc(OCCOCCN(C)C)c1	inactive
COc1cc(CN(C2CCCCC2)S(=O)(=O)c2ccc(S(=O)(=O)N(C)C3CCCCC3)cc2)cc(OC)c1OC	inactive
COc1ccc2[nH]c(=O)c(CN(Cc3cccs3)C(=S)Nc3cccc(C)c3)cc2c1	9.5% (active)
O=C(COC(=O)/C(=C/c1cccs1)c1cccs1)NC(c1ccccc1)c1ccccc1	17.2% (active)
CC(=O)c1ccc(NC(=O)CN2C(=O)/C(=C/C=C/c3ccccc3)SC2=S)cc1	0.165%
Cc1cccc(C(O)(C(=O)NNc2ccc3ccccc3n2)c2cccc(C)c2)c1	inactive
O=C(Nc1cccc(Cl)c1)Nc1cc(S(=O)(=O)N2CCOCC2)ccc1N1CCCC1	8.49%
O=C1N=C(N2CCCC2)CN1c1ccccc1	0.23%
CC(CCc1ccccc1)N1CCN(Cc2ccccc2)CC1 (configuration not stated)	inactive
O=C(/C=C/c1ccco1)NC(=S)Nc1nc(-c2ccc(Cl)cc2)cs1	1.57%
O=C(c1cnn(C(=O)COc2ccc(Cl)cc2)c1)c1ccccc1O	inactive
CCOc1ccc(/C=N/OCC(=O)NC(c2ccccc2)c2ccccc2)cc1	13.1% (active)
CC(C)(C)NC(=O)C(c1cccs1)N(CC1CCCO1)C(=O)c1ccc(-c2ccccc2)[nH]1 (configuration not stated)	28.6% (active)
CC(=O)c1ccc(NC(=O)/C=C/c2ccc(C)cc2)cc1	4.66%
COC(=O)c1cc([N+](=O)[O-])ccc1N1CCN(Cc2ccccc2)CC1	0.06%
O=C1CSC(=S)N1N=C1CCCCCC1	inactive
CCOC(=O)NC(NC(=S)Nc1ccccc1OC)C(Cl)(Cl)Cl (configuration not stated)	1.97%
CC(=O)c1cccc(NC(=O)C(OC(=O)c2cccs2)c2ccccc2)c1 (configuration not stated)	0.01%
S=C(Nc1ccc(OCc2ccccc2)cc1)Nc1cccc(Cl)c1Cl	0.45%
COc1cc(NC(=O)CSc2nc3c(C)ccc(C)c3cc2C)c(C(=O)O)cc1OC	inactive

SMILES	CPE inhibition
COc1ccc(N=Cc2cc3c(cc2O)OC(N)=C(C#N)C3c2ccccc2)cc1 (configuration not stated)	13.1% (active)
COc1ccc(-c2csc3ncnc(Oc4ccc5c(C)cc(=O)oc5c4)c23)cc1	inactive
CCNC(=O)/C(C#N)=C/c1c(N2CCN(Cc3ccc4c(c3)OCO4)CC2)nc2c(C)cccn2c1=O	inactive
CC(C)(C)NC(=O)c1ccc2c(c1)C1C3CCC(C3)C1C(c1ccccc1)N2 (configuration not stated)	15.9% (active)
CC1(C)C(C=C(Cl)Cl)C1C(=O)N(Cc1cccc(Cl)c1)C1CCS(=O)(=O)C1 (configuration not stated)	0.525%
CN(C)S(=O)(=O)c1cccc(NC(=O)CSc2nc3ccccc3n2-c2ccccc2)c1	6.67%
COc1ccc(NC(=S)N2CCN(C(c3ccccc3)c3ccccc3)CC2)cc1OC	2.59%
CCOC(=O)c1c(C)nc2ccc(Cl)cc2c1-c1ccccc1	0.765%
CCOC(=O)c1c(NC(=O)c2ccccc2N(C)S(=O)(=O)c2ccccc2)sc2c1CCCC2	0.225%
CCC(=O)OC1(C)C(=O)C=C2C=C(CCCC(=O)OC)OC=C2C1=O (configuration not stated)	inactive
COc1ccc(C)cc1NCC(=O)Nc1ccc(C(C)(C)C)cc1	15.4% (active)
CNC(=O)/C(C#N)=C/c1c(N(Cc2ccccc2)Cc2ccccc2)nc2ccccn2c1=O	14.1% (active)
COC(=O)c1c(NC(=O)CN2CCC3(O)CCCCC3C2c2ccccc2OC)sc(C)c1C (configuration not stated)	2.39%
O=C(Nc1ccn(-c2ccccc2)n1)c1ccc(Cl)cc1	0.155%
CN(C)S(=O)(=O)c1cccc(NC(=O)COC(=O)/C=C/c2ccco2)c1	inactive
CCn1c(SCC(=O)N/N=C/c2ccc(C)o2)nnc1-c1ccc(C(C)(C)C)cc1	0.345%
Cc1ccc(/C=C/C(=O)NCCCN2CCN(CCCNC(=O)/C=C/c3ccc(C)o3)CC2)o1	0.03%
CCCCC1=CC2=CC(=O)C(C)(OC(=O)CC)C(=O)C2=CN1C1CCCC1 (configuration not stated)	20.9% (active)
Cc1ccc(OCC(=O)NCC(=O)Nc2ccc(F)c(F)c2F)c([N+](=O)[O-])n1	0.32%
CC(OC(=O)/C=C/c1ccco1)C(=O)Nc1cccc([N+](=O)[O-])c1 (configuration not stated)	0.7%
CCOC(=O)c1cc[n+](CC(=O)c2ccc(F)cc2)cc1	inactive
O=S(=O)(NCCC(c1ccc(F)cc1)c1ccco1)c1ccccc1 (configuration not stated)	14.2% (active)
CCN(CC)S(=O)(=O)c1cccc(NC(=O)CCSc2ccc(Cl)cc2)c1	11% (active)
Cc1ccccc1-n1c(-c2csc(C)c2C)n[nH]c1=S	0.5%
O=C(CN1CCOCC1)NN=C1CCCCCCCCCCC1	inactive

SMILES	CPE inhibition
CC(C)(C)c1nnc(N/N=C/c2ccccc2)n(N)c1=O	2.69%
Cn1cc(C(=O)N2CCc3ccccc32)cn1	inactive
N#C/C(=C\c1ccc(Sc2ccccc2)o1)c1nc2ccccc2[nH]1	13% (active)
CCOC(=O)c1c(NC(NC(C)=O)C(Cl)(Cl)Cl)sc2c1CCCC2 (configuration not stated)	13% (active)
CCC(C(=O)OCC(=O)Nc1ccccc1-c1ccccc1)c1ccccc1 (configuration not stated)	4.5%
CC(C)OC(=O)c1c(NC(=O)CCC(=O)O)sc2c1CCCCC2	inactive
COc1ccc(NC(=O)CCC(=O)OCc2ccc(Br)cc2)cc1	0.265%
O=c1c2ccccc2cnn1Cc1n[nH]c(=S)n1-c1ccccc1	0.01%
O=C(CN1CCCCCCC1)N/N=C/c1ccccc1F	0.805%
CC(C)(C)NC(=O)C(c1c[nH]c2ccccc12)N(C(=O)Cn1nnc(-c2ccc(Cl)cc2)n1)c1ccccc1F (configuration not stated)	17.2% (active)
CC(=O)c1ccc(NC(=O)c2cc(Cl)sc2Cl)cc1	0.185%
O=C(OC(C(=O)Nc1ccc(Cl)cc1C(F)(F)F)c1ccccc1)c1c(Cl)cccc1Cl (configuration not stated)	21.7% (active)
COc1ccc(NC(=O)CN2CCC(Cc3ccccc3)CC2)cc1S(=O)(=O)N1CCOCC1	0.605%
Cc1ccc(NP(=O)(c2ccc(N(C)C)cc2NC(=O)c2cccs2)N2CCOCC2)cc1 (configuration not stated)	2.19%
COc1ccc(CN(C)C2c3ccccc3-c3ccccc32)cc1	1.16%
Cc1cccc(CN2CCc3c(OCC(=O)NCc4ccco4)cccc3C2=O)c1	inactive
CC(C)(C)OC(=O)N1CCC(NC(=O)c2ncn(Cc3ccccc3)c2C(=O)NC2CCN(C(=O)OC(C)(C)C)CC2)CC1	39.3% (active)
CCC(=O)Nc1ccc(NC(=O)/C=C/c2ccc(Cl)cc2)cc1	21.6% (active)
O=C1S/C(=C\c2ccccc2)C(=O)N1CC(O)Cn1c2ccccc2c2ccccc21 (configuration not stated)	inactive
O=C(COc1cccc2c1CCN(Cc1ccccc1)C2=O)NCc1ccco1	inactive
O=C(c1cnn(C(=O)c2ccccc2)c1)c1ccccc1O	2.51%
O=C(C[n+]1cc(-c2ccccc2)n2c1CCC2)Nc1nc(-c2ccc(F)cc2)cs1	17% (active)
